What all share (assay type): functional
Assay [1] has as its system Plasmodium falciparum. Nature of the assay: GSK_TCMDC: Inhibition of Plasmodium falciparum 3D7 in whole red blood cells, using parasite LDH activity as an index of growth. Test compounds present at 2uM.
In assay [2] the test system is Plasmodium falciparum. As to the kind of experiment: GSK_TCMDC: Inhibition of Plasmodium falciparum Dd2 in whole red blood cells, using parasite LDH activity as an index of growth. Test compounds present at 2uM.
The subject of a further assay is HepG2. Nature of the assay: GSK_TCMDC: Percent inhibition of human HepG2 cell line. Test compounds present at 10uM.

For orientation: Inhibition means the change of the read-out against control, counted positive when it falls.

Consider `CCCCc1ccc2[nH]c(NC(=O)OC)nc2c1` [PARBENDAZOLE], for which the Inhibition is given as 98% in the assay on Plasmodium falciparum [1], 1% in the assay with Plasmodium falciparum [2] and 26% in the assay with HepG2.

As for `Cc1cccc(CN2CCC(CNC(=O)c3cc4c(-c5ccccc5F)nn(C)c4s3)CC2)c1`, the Inhibition in the assay on Plasmodium falciparum [1] is on record as 85%; in the assay with Plasmodium falciparum [2], 15%; in the assay with HepG2 it was 18%.

On to `COC(=O)c1noc(C)c1I`, for which the Inhibition in the assay with Plasmodium falciparum [1] came to 99%; with Plasmodium falciparum [2] it was 2%; in the assay on HepG2, 5%.

Take `c1cc(CNC2Cc3ccc(-c4cccs4)cc3C2)cc(-n2ccnc2)c1` (stereo unspecified): the Inhibition with Plasmodium falciparum [1] turned out to be 100%; in the assay on Plasmodium falciparum [2], 63%; in the assay on HepG2, 0%.

Consider `Cc1cccc2nc(-c3ccc(-c4cccc(CNCC5CCCO5)c4)s3)[nH]c12.O=C(O)C(F)(F)F` (stereo unspecified), for which the Inhibition in the assay with Plasmodium falciparum [1] came out at 93%; in the assay with Plasmodium falciparum [2], 11%; in the assay with HepG2, 26%.

As to `COc1ccc(-c2cccc(NC(=O)c3ccc(C#N)cc3)c2)cc1CN1CCCC1.O=C(O)C(F)(F)F`, the Inhibition in the assay with Plasmodium falciparum [1] turned out to be 98%; in the assay on Plasmodium falciparum [2] it was 15%; in the assay on HepG2, 30%.

As to `Br.CC1(C)N=C(N)N=C(N)N1OCc1cccc2c1ccc1ccccc12`, the Inhibition in the assay on Plasmodium falciparum [1] is recorded as 95%; with Plasmodium falciparum [2], 97%; in the assay with HepG2, 63%.

`O=C(Nc1ccccc1)N(Cc1ccccc1-c1cccc(CNCc2ccc3c(c2)OCO3)c1)C1CCN(Cc2ccccc2)CC1.O=C(O)C(F)(F)F`: the Inhibition was 100% with Plasmodium falciparum [1], 64% in the assay with Plasmodium falciparum [2] and 35% in the assay on HepG2.

Consider `Cc1ccc(C)c(C2CCN(CCCCNC(=O)c3ccc(NC(=O)c4ccc(Cl)cc4)cc3)CC2)c1`, for which the Inhibition with Plasmodium falciparum [1] is given as 94%; in the assay with Plasmodium falciparum [2], 13%; with HepG2, 15%.

On to `COc1ccc(OC)c2c1CCN(CCN1CCC(C(=O)Nc3ccc(C(=O)Nc4ccc(Cl)cc4)cc3)CC1)C2`, for which the results for the Inhibition in the assay with Plasmodium falciparum [1], with Plasmodium falciparum [2] and with HepG2 were 100%, 100% and 25%, respectively.

With `Cc1[nH]c(C)c(-c2ccc(-c3ccc(OC(F)(F)F)cc3)cc2)c(=O)c1Br`, the Inhibition in the assay with Plasmodium falciparum [1] was 96%; with Plasmodium falciparum [2], 97%; in the assay with HepG2 it was 33%.

`O=C(NCCc1ccccc1)N(Cc1ccc(-c2cccc(CN3CCNCC3)c2)cc1)C1CCN(Cc2ccccc2)CC1.O=C(O)C(F)(F)F`: the Inhibition worked out at 90% in the assay with Plasmodium falciparum [1], 29% with Plasmodium falciparum [2] and 27% in the assay on HepG2.

In the case of `Cc1cc(=NN=Cc2ccccc2Cl)c2ccc(F)cc2[nH]1`, the Inhibition was 100% with Plasmodium falciparum [1], 100% in the assay on Plasmodium falciparum [2] and 6% in the assay with HepG2.

With `O=C(Nc1cccc(-c2cccc(-c3nc4ccccc4[nH]3)c2)c1)c1csnn1`, the Inhibition with Plasmodium falciparum [1] was 90%; in the assay on Plasmodium falciparum [2], 27%; in the assay with HepG2, 31%.

Regarding `Cc1ccc(O)cc1Nc1ccnc2ccc(-c3cccc(CNCCN(C)C)c3)cc12`, the Inhibition in the assay with Plasmodium falciparum [1] was found to be 100%; with Plasmodium falciparum [2], 46%; with HepG2, 0%.

For the compound `Cc1nc2c(-n3cc(Cn4ccnc4)c4ccccc43)ncnc2n1-c1ccc(Cl)cc1Cl`, the Inhibition with Plasmodium falciparum [1] was found to be 89%; in the assay with Plasmodium falciparum [2], 29%; in the assay with HepG2, 16%.

For `CCCCCCCN1CCC(CC(=O)Nc2ccnc3ccc(OC)cc23)CC1`, the Inhibition in the assay with Plasmodium falciparum [1] was 97%; in the assay on Plasmodium falciparum [2] it was 52%; in the assay on HepG2, 15%.

As to `O=C(/C=C/c1ccc(Cl)c(Cl)c1)N1CCC(CCCN2CCC(c3c[nH]c4ccccc34)CC2)CC1`, the results for the Inhibition in the assay with Plasmodium falciparum [1], in the assay with Plasmodium falciparum [2] and in the assay on HepG2 were 100%, 45% and 44%, respectively.

In the case of `Cl.N=C1N=C(N)NCN1OCc1ccc(Cl)c(Cl)c1`, the Inhibition in the assay on Plasmodium falciparum [1] is given as 95%; in the assay with Plasmodium falciparum [2] it was 4%; with HepG2, 14%.

Take `CC(=O)N(C)C1CCN(Cc2ccc(-c3cccc(-c4nc5cc(F)ccc5[nH]4)c3)cc2)C1.O=C(O)C(F)(F)F` (stereo unspecified): the Inhibition in the assay with Plasmodium falciparum [1] was 100%; with Plasmodium falciparum [2], 79%; with HepG2 it was 28%.

Consider `Cc1cc(OCCCn2ccnc2)ccc1-c1csc(/N=C(\N)NCc2ccccc2)n1`, for which the Inhibition with Plasmodium falciparum [1] amounted to 92%; in the assay with Plasmodium falciparum [2] it was 42%; in the assay on HepG2, 26%.

Turning to `Cc1cc(NC2CCCC2)nc(Nc2ccccc2F)n1`, the results for the Inhibition in the assay with Plasmodium falciparum [1], with Plasmodium falciparum [2] and in the assay with HepG2 were 97%, 53% and 24%, respectively.

As to `CC(C)(C)C(Cn1ccnc1)NCc1c[nH]nc1-c1ccc(-c2ccccc2)cc1` (stereo unspecified), the Inhibition in the assay with Plasmodium falciparum [1] worked out at 98%; in the assay on Plasmodium falciparum [2], 69%; in the assay with HepG2, 15%.

`CCOc1cc(C(=O)N[C@@H](Cc2ccccc2)[C@H](O)CNCc2cc(OC)cc(OC)c2)cc(N2CCCCS2(=O)=O)c1.Cl`: the Inhibition in the assay with Plasmodium falciparum [1] is on record as 100%; in the assay with Plasmodium falciparum [2], 98%; with HepG2 it was 0%.

Turning to `CN(Cc1cccc(O)c1)C1CCN(c2cc(NC(=O)c3ccc(F)cc3)ccn2)CC1.O=C(O)C(F)(F)F`, the Inhibition was found to be 94% in the assay on Plasmodium falciparum [1], 9% in the assay with Plasmodium falciparum [2] and 24% in the assay with HepG2.

`O=C(Cc1ccc(NC(=O)c2ccc(O)c(-c3ccc(Cl)c(Cl)c3)c2)cc1)NCCN1CCOCC1`: the Inhibition in the assay with Plasmodium falciparum [1] is recorded as 94%; in the assay on Plasmodium falciparum [2], 24%; in the assay with HepG2, 10%.

For `O=C(NC1CCC1)C1CCN(C(c2ccccc2)c2cc(F)cc(F)c2)CC1` (stereo unspecified), the figures for the Inhibition with Plasmodium falciparum [1], with Plasmodium falciparum [2] and in the assay on HepG2 were 94%, 72% and 0%, respectively.

Turning to `COc1ccc(C2C(C(=O)Nc3cc(Cl)c(OC)cc3OC)c3ccccc3C(=O)N2C)cc1` (stereo unspecified), the Inhibition was 100% in the assay with Plasmodium falciparum [1], 98% in the assay on Plasmodium falciparum [2] and 14% in the assay with HepG2.

As to `CSc1ccc(NC(=O)Nc2cc(C)nc3ccccc23)cc1Br`, the Inhibition came to 100% in the assay on Plasmodium falciparum [1], 66% in the assay on Plasmodium falciparum [2] and 7% in the assay with HepG2.

On to `Cc1cnc(C(=O)Nc2cccc(-c3csc(-c4nc5ccccc5[nH]4)c3)c2)cn1`, for which the Inhibition in the assay on Plasmodium falciparum [1] worked out at 98%; in the assay with Plasmodium falciparum [2], 80%; with HepG2, 31%.

As to `NC(=O)C1CCN(Cc2cccc(-c3cccc(-c4nc5cc(F)ccc5[nH]4)c3)c2)CC1.O=C(O)C(F)(F)F`, the results for the Inhibition in the assay on Plasmodium falciparum [1], in the assay with Plasmodium falciparum [2] and with HepG2 were 100%, 7% and 15%, respectively.

Turning to `Cl.O=C1CSc2ccc(CNC3CCN(CCc4c(F)cnc5ccc(F)cc45)CC3)nc2N1`, the Inhibition in the assay with Plasmodium falciparum [1] was 97%; with Plasmodium falciparum [2], 16%; in the assay with HepG2, 13%.

(Values after ChEMBL document CHEMBL1157539, “Thousands of chemical starting points for antimalarial lead identification” (Nature, 2010).)
